Experimental data taken from PubChem BioAssay AID540333 (Southern Research Specialized Biocontainment Screening …, 2011).
Screen size: about 10,000 compounds; about 320 (3.2%) were called active. Many of the other results were omitted from the sample, so actives are more common in it than they were. Unmarked numbers belong to inactive results. Rule as the data show it: active = CPE inhibition mostly above about 9.1% (no sharp cut-off); inactive = mostly below about 7.2%.

assay: Dengue virus cytopathic effect inhibitors, cell-based, CPE readout, HTS (AID 540333); details: Dengue virus CPE inhibition in host cells, at 20 µM; hits give high values

Compound	CPE inhibition
O=S(=O)(c1ccc(F)cc1)N1CCN(C(=S)NCc2ccco2)CC1	0.8%
COc1ccc(C(=O)n2cc(C(=O)c3cc(C)ccc3O)cn2)cc1	inactive
Cc1cc(C)nc(NC(=NCCc2c[nH]c3ccccc23)NC(=O)Nc2ccccc2)n1	13.5% (active)
Cc1ccc(-c2cc(C(F)(F)F)c(C#N)c(=O)[nH]2)cc1	0.3%
Cc1nn(-c2ccccc2)c(Cl)c1/C=C(\C#N)C(=O)NC(C)C	20% (active)
O=C1c2cccc(OCc3ccc(F)cc3)c2CCN1Cc1ccccc1	11.8% (active)
Cc1cc(C(=O)N/N=C/c2cc(Br)cc([N+](=O)[O-])c2O)c2ccccc2n1	0.34%
N#C/C(=C\c1cn(Cc2cccc(F)c2)c2ccccc12)C(=O)NCc1ccco1	0.23%
O=C(c1cccc(NS(=O)(=O)c2ccc(F)c(F)c2)c1)N1CCN(C(c2ccccc2)c2ccccc2)CC1	39.5% (active)
Cc1cccc(-c2nc(Nc3ccc(N4CCOCC4)cc3)c3ccccc3n2)c1	inactive
Cc1ccc(NC(=O)CSc2nc(N)c3c4c(sc3n2)CSC(C)(C)C4)cc1	16.2% (active)
CC(C)Oc1cccc(C(=O)NC(=S)NCc2cccnc2)c1	2.73%
O=C1[C@@H]2[C@@H]3C[C@@H]([C@H]4ON=C(c5ccc(Cl)cc5)[C@@H]34)[C@@H]2C(=O)N1C1CCCCC1	10.9%
O=C(Oc1cccc(/C=N/Nc2nc(Nc3ccccc3)nc(N3CCOCC3)n2)c1)c1ccco1	inactive
C/C(=N\NC(=O)CNc1cccc(C(F)(F)F)c1)c1ccc(Br)cc1	3.77%
COc1ccc(NC(=O)CN2C(=O)C(c3ccccc3)=NC23CCCCCC3)cc1	5.39%
COc1ccc(NC(=O)CCCC2CCCCC2)cc1S(=O)(=O)N1CCCCC1	0.425%
COCCCN(C(=S)Nc1c(C)cc(C)cc1C)C(C)c1ccncc1 (configuration not stated)	0.045%
Clc1ccc(C2[C@H]3CN(CC4CCCCC4)[C@H](c4ccccc4)C34CC2(c2ccccc2)C4)cn1 (some centres not stated)	4.18%
COc1ccc(N(C(=O)CS(=O)CC(=O)Nc2ccc(F)cc2)C(C(=O)NC2CCCCC2)c2cccs2)cc1 (configuration not stated)	0.1%
COc1cc(NC(=S)NC(=O)CC(C)C)ccc1NC(=O)c1cc2ccccc2o1	0.02%
Cc1cc(C)cc(-n2c(SCC(=O)Nc3cccc(S(=O)(=O)NC4=NCCCCC4)c3)nc3ccccc3c2=O)c1	0.54%
O=C(Cc1ccc(Cl)cc1)Nc1cccc(S(=O)(=O)Nc2ccccc2F)c1	0.29%

Compound	CPE inhibition
Cc1ccc2[nH]c(=O)c(CN(Cc3cccs3)C(=S)NCC3CCCO3)cc2c1 (configuration not stated)	0.245%
Cn1c2ccccc2c(=O)c2c(=O)n(-c3ccccc3)c(C3CCCCC3)nc21	9.13% (active)
CC(=O)Nc1ccc(NC(=O)COC(=O)C2(c3ccc(Cl)cc3)CCCC2)cc1	0.545%
Cc1cc(C)cc(NC(=S)NCc2cccs2)c1	1.1%
Cc1ccc(S(=O)(=O)N2CCC(=O)N(CCOCc3ccccc3)CC2)cc1	0.27%
Cc1ccc(N=Nc2ccc(O)c3ncccc23)cc1	0.345%
CCCCNC(=O)c1onc(CSc2ccc(F)c(F)c2)c1C(=O)NCCCC	11.5% (active)
CC(C)(C)c1ccc(-c2ccc3c(c2)S(=O)(=O)c2ccccc2C3=O)cc1	2.16%
Cc1ccc(C(=O)NN2C(=O)C3C4c5ccccc5C(c5ccccc54)C3C2=O)cc1 (configuration not stated)	1.93%
Cc1cccc(OCCC(=O)Nc2ccc(C)c(S(=O)(=O)N3CCCCC3)c2)c1	16.7% (active)
O=C(COC(=O)c1ccccc1C(=O)c1ccc(Cl)cc1)NCCc1ccccc1	5.59%
Cc1cc(C)nc(Sc2ccc([N+](=O)[O-])cc2[N+](=O)[O-])n1	14.6% (active)
COC(=O)c1sc2nc(C)cc(-c3ccccc3)c2c1N	inactive
CCC(=O)NC(c1ccccc1Cl)c1c(O)ccc2ccccc12 (configuration not stated)	4.07%
O=C(Cn1c(COc2ccccc2)nc2ccccc21)Nc1cc(Cl)ccc1Cl	5.49%
Cc1cccc(-n2c(C)cc(/C=C3/C(=N)N4C(c5ccccc5)=CSC4=NC3=O)c2C)c1	5.77%
CCOC(=O)c1c(NC(=S)Nc2ccc(OC)cc2)sc2c1CCC2	inactive
Cc1ccc(OCC(=O)Nc2cccc(S(=O)(=O)N3CCCCC3)c2)c([N+](=O)[O-])n1	0.73%
CCOC(=O)c1c(NC(=O)C2=C(C)NC(=S)NC2c2ccc(F)cc2F)sc(C)c1C (configuration not stated)	32.4% (active)
Cc1ccc(OCCN(C)C)c([N+](=O)[O-])c1	0.995%
Cc1ccc(NC(=O)CNc2ccc(Cl)cc2F)cc1	0.58%
CCn1c(C)nc2cc(C(=O)NNC(=S)Nc3ccc(Cl)cc3Cl)ccc21	inactive
O=C(Nc1cc(Cl)ccc1Cl)c1ccc(-c2ccccc2)cc1	inactive

Compound	CPE inhibition
COc1ccc(-n2c(C)cc(/C=N/Nc3nc(N4CCOCC4)nc(N4CCOCC4)n3)c2C)cc1	inactive
O=[N+]([O-])c1cccc(C(=S)N2CCN(c3ccccc3)CC2)c1	0.055%
Cc1ccc(/C=C/C(=O)OCC(=O)Nc2ccccc2Sc2ccccc2)cc1	inactive
CC1(OC(=O)C2CCCC2)C(=O)C=C2C=C3CCCCN3C=C2C1=O (configuration not stated)	inactive
COc1ccc(-c2nc(NC(=O)c3ccc(OCC(=O)Nc4ccc(F)cc4)c(OC)c3)sc2C)cc1	12.6% (active)
COc1cc(OC)cc(N(C(=O)C2COc3ccccc3O2)C(C(=O)NC2CCCCC2)c2ccc(O)cc2)c1 (configuration not stated)	12.5% (active)
N=C1SC(c2ccccc2)C(=O)N1c1ncc(Cc2ccccc2)s1 (configuration not stated)	0.6%
CCN1CCN(C(=S)NC(C)c2ccccc2)CC1 (configuration not stated)	inactive
N#Cc1ccc(NC(=O)CCc2nc3ccccc3s2)cc1	inactive
CCn1cc([N+](=O)[O-])c(C(=O)N2N=C(c3ccc(O)c(OC)c3)CC2c2ccccc2O)n1 (configuration not stated)	2.17%
CCC(=O)NC(Nc1nc(C)cs1)(C(=O)OC)C(F)(F)F (configuration not stated)	0.32%
COc1ccc(CCN2C(=O)NC(NC(C)=O)(C(F)(F)F)C2=O)cc1OC (configuration not stated)	0.945%
CCn1c(O)c(N=NC(=O)c2ccc(CSc3nncn3C)cc2)c2ccccc21	inactive
Cc1ccc(SCC(=O)NCc2ccncc2)cc1	inactive
CN(Cc1ccccc1)c1nc(CN2CCOCC2)nc2scc(-c3ccccc3)c12	1.83%
O=C(N/N=C/c1ccccn1)C12CC3CC(CC(C3)C1)C2	inactive
CN(c1ccccc1)S(=O)(=O)c1cccc(NC(=O)CSc2ncc(C(F)(F)F)cc2Cl)c1	22.4% (active)
C=CCn1c(C)cc(C(=O)COC(=O)[C@@H](NC(=O)c2ccccc2Cl)C(C)C)c1C	inactive
O=C(CSc1ccc(Cl)cc1)Nc1cccc(-c2nnc(-c3ccco3)o2)c1	0.905%
COC(=O)c1cnn(-c2nc(OC)cc(OC)n2)c1C	0.205%
O=C(c1cccc(NS(=O)(=O)c2ccc(F)c(F)c2)c1)N1CCN(Cc2ccccc2)CC1	inactive
O=C(CCc1nc2ccccc2c(=O)[nH]1)OCC(=O)c1ccc(C2CCCCC2)cc1	1.97%
Cn1c(SCC(=O)N2c3ccccc3Sc3ccccc32)nc2ccccc21	10.5%

Compound	CPE inhibition
O=C(/C=C/c1ccc(-c2ccccc2[N+](=O)[O-])o1)c1ccccc1	3.25%
CN(C)c1cccc2c1C(=O)c1ccccc1C2=O	inactive
Cc1ccc2[nH]c(=O)cc(C(=O)OCC(=O)c3ccccc3)c2c1	inactive
COC(=O)CNC(c1ccccc1)c1cc(C)ccc1NC(=O)c1cccc(Cl)c1 (configuration not stated)	3.54%
Cc1cc(O)c(C2=Nc3ccccc3SC(c3ccc(Cl)cc3)C2)c(=O)o1 (configuration not stated)	5.1%
Cc1cccn2c(=O)c(/C=C(\C#N)C(=O)NC3CCS(=O)(=O)C3)c(N3CCC(C(N)=O)CC3)nc12 (configuration not stated)	0.15%
CCn1c(COc2ccc(Cl)cc2)nnc1SC1CCc2ccccc2C1=O (configuration not stated)	1.03%
CCCCn1c(N)c(NCCC)c(=O)[nH]c1=O	inactive
Cc1cc(=O)[nH]c(N/N=C/c2ccc(Br)s2)n1	inactive
Cc1ccc(-c2csc(NC(=S)NC(=O)c3cc4ccccc4o3)n2)cc1	1.54%
Cc1ccc(C)c(OCC(=O)Nc2ccc(S(=O)(=O)Nc3ccccn3)cc2)c1	0.235%
Cc1ccc(NC(=O)CCC(=O)NNS(=O)(=O)c2ccccc2)cc1C	inactive
CC(=O)Nc1cccc(Oc2ncnc3scc(-c4ccc(C(C)C)cc4)c23)c1	15% (active)
O=S(=O)(Nc1cccc2c1CCCC2)c1ccc(Cl)cc1	21.1% (active)
Cc1cccc(CC(=O)N2CCN=C2SCc2ccc([N+](=O)[O-])cc2)c1	inactive
CCc1ccc(OCC2c3cc(OC)c(OC)cc3CCN2C(=S)NCCOC)cc1 (configuration not stated)	17.3% (active)
CC(C)C(=O)NC(=S)Nc1sc2c(c1C(N)=O)CCCC2	inactive
O=C(Nc1ccc(-c2nc3ccccc3[nH]2)cc1)c1ccccc1NS(=O)(=O)c1ccc(F)cc1	0.325%
Cc1ccc(CN2CCc3c(OCc4ccc(F)cc4)cccc3C2=O)cc1	23.2% (active)
COc1ccc2c(c1)C(=O)N1[C@H]3c4cc(C)ccc4OC[C@@H]3[C@H](c3ccccc3)[C@]1(C)C(=O)N2	14.5% (active)
N#Cc1cc(NCC2CCCO2)c([N+](=O)[O-])cc1C#N (configuration not stated)	0.075%
COc1ccc(C)cc1NC(=O)c1cc2c(s1)CCC2	inactive
NS(=O)(=O)c1ccc(NC(=S)NCc2ccccc2Cl)cc1	1.7%
